From PubChem BioAssay (NCATS)
Records with an inconclusive call do not appear. A number with no mark means an inactive call. The source made the active and inactive calls. The call rests on the fitted dose curve; in most records, active means well fitted inhibition curve with a large enough effect; inconclusive means small, poorly fitted or top-dose-only effect; inactive means flat fitted curve, though single readings scatter.

target: Calcium and integrin-binding protein 1 (Homo sapiens) (UniProt Q99828); experiment: Primary qHTS for Identification of Calcium Integrin Binding Protein 1 (CIB1) Competitor (AID 1508620); details: CIB1-GST / FITC-alphaIIb peptide fluorescence polarization; series mostly up to 114 µM; activity change, negative = inhibition: at the top concentration;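 further: GST tagged CIB1 binding a fluorescein labelled alphaIIb integrin peptide tracer; top concentration of the series differs between compounds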
Sequence (Q99828 whole entry, looked up): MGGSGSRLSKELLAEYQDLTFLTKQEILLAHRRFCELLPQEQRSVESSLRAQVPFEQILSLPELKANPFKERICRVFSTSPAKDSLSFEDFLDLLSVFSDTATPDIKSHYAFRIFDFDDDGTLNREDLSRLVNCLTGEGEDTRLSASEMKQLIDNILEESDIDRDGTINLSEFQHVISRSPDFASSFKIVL
Method in brief: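 Fluorescence polarization competition: CIB1-GST (1 uM final) preincubated with compound 15 min at room temperature, then FITC-labeled alphaIIb peptide (100 nM final) added for another 15 min. Polarization read at Ex 480/Em 540.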
On the % scale 0 is the no-effect control and ±100 the full control effect.

SMILES | activity change, negative = inhibition | Potency
Clc1ccc(CSc2nc3ncc(Br)cc3[nH]2)cc1Cl | -1.94% | –
O=C(O)c1ccc(-c2noc(-c3cccc(Cl)c3)n2)cc1 | 0.425% | –
NC(=O)c1ccc(-c2noc(-c3ccccc3F)n2)cc1 | 1.67% | –
CCC(O)(c1nnc(NCc2ccc3c(-c4ccc(F)cc4)cc(=O)oc3c2)o1)C(F)(F)F (configuration not stated) | -3.39% | –
COc1ccc(NC(=O)c2cnn3c(C)cc(C)nc23)cc1 | 2.74% | –
COc1ccc([S+](=O)([O-])N2CCCN([S+](=O)([O-])c3ccc(OC)c(NC(C)=O)c3)CC2)cc1NC(C)=O | -0.0408% | –
Cc1ccc(S(=O)(=O)NC(N)=NCCC[C@@H](NC(=O)CNC(=O)c2ccccc2)C(=O)Nc2cc(C(F)(F)F)ccc2Cl)cc1 | -4.03% | –
Oc1ccc(/C=C/c2ccccc2)c2cccnc12 | -12.1% | –
C[C@@H]1CN(S(=O)(=O)c2c(F)cccc2F)CCN1S(=O)(=O)c1ccc2c(c1)OCCO2 | 1.5% | –
O=C(O)c1ccc(-n2cccc2/C=C2\SC(=O)N(Cc3ccc(Cl)cc3)C2=O)cc1 | 6.26% | –
Cc1ccc(OCCn2c(CCNC(=O)CCN3CCCCC3)nc3ccccc32)cc1 | 3.12% | –
Cn1c2cc(Br)sc2c2cnn(Cc3ccc(F)cc3F)c(=O)c21 | 5.2% | –
COc1cc(-c2no[n+]([O-])c2C#N)cc(OC)c1OC | 1.22% | –
Cc1ccc(OCCn2c(CCNC(=O)COc3ccccc3Br)nc3ccccc32)cc1 | 43.2% | –
O=S(=O)(c1ccc2ccccc2c1)N1CCN(S(=O)(=O)c2c(F)cccc2F)CC1 | -1.01% | –
Cc1cccc(Cn2ncc3c4sc(C)cc4n(C)c3c2=O)c1 | 2.65% | –
CC(=O)C1CCN(c2ncc(-c3cccc(N(C)C)c3)s2)CC1 | -3.96% | –
O=S1(=O)Nc2c(ccc3cccnc23)-c2ccccc21 | -12.3% | –
O=C1CCCC2=C1[C@@]1(CCC(c3ccccc3)C1)N=C(Nc1nc3ccccc3o1)N2 (some centres not stated) | – | inactive
COc1ccccc1NC(=O)c1ccc2ccccc2c1 | 4.28% | –
O=[S+]([O-])(Nc1ccc(-c2ccccc2)cc1)c1ccc(NCc2ccc(Cl)cc2O)cc1 | -0.284% | –
O=C1Nc2ccccc2/C1=C\c1ccc([N+](=O)[O-])cc1 | – | inactive
